Columns and labels:
Assay in all cases: DAPPL (digital affinity profiling via proximity ligation, sequencing); 10 mM Tris-HCl pH 7.5, 50 mM NaCl, 1 mM DTT, 4% glycerol, room temperature, 30 min; GST-TFs on glutathione beads, 16-mer random dsDNA library, 0.1% formaldehyde crosslink after washing; high values mean tight binding
Settings in all cases: protein: recombinant; tags: N-terminal GST; dsDNA, one strand shown
FLI1 = biological target: T1, FLI1 (Homo sapiens, UniProt Q01543 1-452)
T1 sequence: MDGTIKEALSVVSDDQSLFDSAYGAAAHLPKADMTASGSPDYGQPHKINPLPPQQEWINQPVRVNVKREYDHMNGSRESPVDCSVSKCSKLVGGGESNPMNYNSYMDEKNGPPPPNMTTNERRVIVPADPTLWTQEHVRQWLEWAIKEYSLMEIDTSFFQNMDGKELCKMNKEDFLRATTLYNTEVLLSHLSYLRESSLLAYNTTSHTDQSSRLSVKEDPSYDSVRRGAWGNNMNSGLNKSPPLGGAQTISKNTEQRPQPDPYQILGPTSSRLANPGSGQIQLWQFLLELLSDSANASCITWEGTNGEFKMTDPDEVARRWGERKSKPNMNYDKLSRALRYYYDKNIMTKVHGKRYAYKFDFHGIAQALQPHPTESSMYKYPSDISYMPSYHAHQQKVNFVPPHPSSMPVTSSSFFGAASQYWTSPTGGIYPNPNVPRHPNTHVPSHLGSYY
Method in brief: (§1)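 The binding signal reported is, for every hexamer, its read frequency for a factor over its read frequency for the tag-only sample. Reads came from pools of yeast-expressed, GST-fused human transcription factors on glutathione beads, barcoded with DNA and mixed with that sample, which were incubated with 200 nmole of a random double-stranded 16-mer DNA library in Tris/NaCl/DTT/glycerol buffer at room temperature for 30 min. After washing, the pools were crosslinked with 0.1% formaldehyde, proximity-ligated with BsaI/T4 ligase for 1 h at 37 °C, PCR-amplified and sequenced on an Illumina NextSeq500.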

ELK1 = biological target: T2, ELK1 (Homo sapiens, UniProt P19419 1-428)
T2 sequence: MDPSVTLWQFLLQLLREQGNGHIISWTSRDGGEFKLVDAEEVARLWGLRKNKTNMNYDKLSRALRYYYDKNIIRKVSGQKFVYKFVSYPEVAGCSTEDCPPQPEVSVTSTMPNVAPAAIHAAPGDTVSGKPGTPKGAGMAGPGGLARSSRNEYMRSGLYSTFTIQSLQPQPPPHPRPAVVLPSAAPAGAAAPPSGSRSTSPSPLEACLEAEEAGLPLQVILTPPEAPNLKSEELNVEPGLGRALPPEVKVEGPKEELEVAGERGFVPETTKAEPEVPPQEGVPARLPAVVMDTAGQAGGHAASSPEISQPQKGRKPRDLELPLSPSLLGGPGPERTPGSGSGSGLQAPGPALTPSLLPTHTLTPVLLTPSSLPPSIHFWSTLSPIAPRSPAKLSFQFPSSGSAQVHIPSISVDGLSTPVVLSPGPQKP
Method in brief: as §1

GABPA = biological target: T3, GABPA (Homo sapiens, UniProt Q06546 1-454)
T3 sequence: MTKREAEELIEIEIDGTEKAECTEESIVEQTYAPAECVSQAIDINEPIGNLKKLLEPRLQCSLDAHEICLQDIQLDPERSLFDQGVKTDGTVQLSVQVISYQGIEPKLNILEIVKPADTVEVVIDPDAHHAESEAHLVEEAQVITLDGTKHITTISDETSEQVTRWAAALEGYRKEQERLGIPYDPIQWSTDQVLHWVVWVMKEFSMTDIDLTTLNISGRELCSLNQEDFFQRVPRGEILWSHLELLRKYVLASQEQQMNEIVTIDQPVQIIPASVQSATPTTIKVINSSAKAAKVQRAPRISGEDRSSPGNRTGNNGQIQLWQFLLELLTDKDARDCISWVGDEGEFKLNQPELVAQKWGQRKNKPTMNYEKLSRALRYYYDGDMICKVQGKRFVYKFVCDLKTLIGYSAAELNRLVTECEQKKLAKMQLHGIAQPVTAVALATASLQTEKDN
Method in brief: as §1

ERG = biological target: T4, ERG (Homo sapiens, UniProt P11308 1-479)
T4 sequence: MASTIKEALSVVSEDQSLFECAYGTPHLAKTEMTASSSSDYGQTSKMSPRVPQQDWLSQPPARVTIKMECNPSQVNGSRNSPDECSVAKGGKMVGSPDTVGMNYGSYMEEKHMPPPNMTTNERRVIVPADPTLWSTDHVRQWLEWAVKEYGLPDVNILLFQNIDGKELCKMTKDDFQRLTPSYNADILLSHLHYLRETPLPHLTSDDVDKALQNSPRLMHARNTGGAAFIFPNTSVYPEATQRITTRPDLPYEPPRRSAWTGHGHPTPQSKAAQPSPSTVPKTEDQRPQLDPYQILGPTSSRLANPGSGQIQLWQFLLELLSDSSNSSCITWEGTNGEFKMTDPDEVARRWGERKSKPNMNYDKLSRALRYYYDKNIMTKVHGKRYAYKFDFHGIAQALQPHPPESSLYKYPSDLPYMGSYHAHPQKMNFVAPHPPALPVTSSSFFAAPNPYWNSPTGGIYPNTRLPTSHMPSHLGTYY
Method in brief: as §1

ELF1 = ELF1 (Homo sapiens, UniProt P32519 1-619)
Sequence of ELF1 (P32519 whole entry): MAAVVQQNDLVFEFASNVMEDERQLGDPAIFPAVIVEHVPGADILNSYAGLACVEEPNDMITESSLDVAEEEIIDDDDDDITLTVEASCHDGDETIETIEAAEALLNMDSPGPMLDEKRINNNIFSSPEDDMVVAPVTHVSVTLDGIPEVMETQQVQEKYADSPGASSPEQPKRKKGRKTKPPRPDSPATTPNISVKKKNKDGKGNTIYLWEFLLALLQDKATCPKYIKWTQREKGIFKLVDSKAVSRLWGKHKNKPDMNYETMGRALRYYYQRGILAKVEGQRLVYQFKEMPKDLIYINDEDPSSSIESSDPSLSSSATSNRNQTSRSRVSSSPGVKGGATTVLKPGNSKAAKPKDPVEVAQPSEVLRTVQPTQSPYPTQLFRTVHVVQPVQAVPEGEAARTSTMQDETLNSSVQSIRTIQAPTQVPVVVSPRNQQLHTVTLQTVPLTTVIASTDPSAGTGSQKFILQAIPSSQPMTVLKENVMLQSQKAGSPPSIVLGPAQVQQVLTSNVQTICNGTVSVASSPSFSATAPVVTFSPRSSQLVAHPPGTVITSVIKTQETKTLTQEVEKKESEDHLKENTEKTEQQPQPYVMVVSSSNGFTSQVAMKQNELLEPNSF
Method in brief: as §1

EHF = biological target: T5, EHF (Homo sapiens, UniProt Q9NZC4 1-300)
T5 sequence: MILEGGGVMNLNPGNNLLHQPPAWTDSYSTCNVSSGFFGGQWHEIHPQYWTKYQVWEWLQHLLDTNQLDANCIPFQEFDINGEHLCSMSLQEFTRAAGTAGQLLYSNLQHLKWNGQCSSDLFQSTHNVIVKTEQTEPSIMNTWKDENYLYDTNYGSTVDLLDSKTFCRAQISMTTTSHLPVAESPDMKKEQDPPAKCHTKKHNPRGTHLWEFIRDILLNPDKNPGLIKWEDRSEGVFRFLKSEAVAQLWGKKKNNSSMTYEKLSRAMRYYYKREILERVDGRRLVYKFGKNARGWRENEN
Method in brief: as §1

SPI1 = SPI1 (Homo sapiens, UniProt P17947 1-270)
Method in brief: as §1

SPIB = SPIB (Homo sapiens, UniProt Q01892 1-262)
Sequence of SPIB (Q01892 whole entry): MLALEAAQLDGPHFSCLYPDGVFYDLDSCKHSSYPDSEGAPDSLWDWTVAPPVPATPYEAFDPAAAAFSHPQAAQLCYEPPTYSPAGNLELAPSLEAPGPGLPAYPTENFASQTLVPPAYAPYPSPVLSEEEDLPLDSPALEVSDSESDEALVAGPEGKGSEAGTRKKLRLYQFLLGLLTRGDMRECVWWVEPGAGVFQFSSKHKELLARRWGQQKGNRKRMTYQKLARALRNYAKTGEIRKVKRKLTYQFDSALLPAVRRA
Method in brief: as §1

ELK3 = biological target: T6, ELK3 (Homo sapiens, UniProt P41970 1-407)
T6 sequence: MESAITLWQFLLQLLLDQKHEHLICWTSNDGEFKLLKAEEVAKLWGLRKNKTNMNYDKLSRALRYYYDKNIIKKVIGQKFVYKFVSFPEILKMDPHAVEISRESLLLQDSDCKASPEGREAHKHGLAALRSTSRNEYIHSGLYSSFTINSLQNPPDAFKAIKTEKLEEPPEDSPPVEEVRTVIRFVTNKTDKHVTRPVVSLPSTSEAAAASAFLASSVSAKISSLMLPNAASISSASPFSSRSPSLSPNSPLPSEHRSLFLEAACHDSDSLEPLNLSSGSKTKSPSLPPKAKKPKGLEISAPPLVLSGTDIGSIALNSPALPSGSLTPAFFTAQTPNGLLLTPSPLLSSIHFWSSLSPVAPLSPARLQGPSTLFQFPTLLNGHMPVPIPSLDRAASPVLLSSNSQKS
Method in brief: as §1

Sequence | binding signal (FLI1) | binding signal (ELK1) | binding signal (GABPA) | binding signal (ERG) | binding signal (ELF1) | binding signal (EHF) | binding signal (SPI1) | binding signal (SPIB) | binding signal (ELK3)
CTAGCA | 1.28 fold enrichment (6-mer frequency, TF over GST control) | 1.26 fold enrichment (6-mer frequency, TF over GST control) | 1.2 fold enrichment (6-mer frequency, TF over GST control) | 1.18 fold enrichment (6-mer frequency, TF over GST control) | 1.26 fold enrichment (6-mer frequency, TF over GST control) | 1.23 fold enrichment (6-mer frequency, TF over GST control) | 1.14 fold enrichment (6-mer frequency, TF over GST control) | 1.24 fold enrichment (6-mer frequency, TF over GST control) | 1.33 fold enrichment (6-mer frequency, TF over GST control)
TTGATG | 1.45 fold enrichment (6-mer frequency, TF over GST control) | 1.82 fold enrichment (6-mer frequency, TF over GST control) | 1.72 fold enrichment (6-mer frequency, TF over GST control) | 1.61 fold enrichment (6-mer frequency, TF over GST control) | 1.64 fold enrichment (6-mer frequency, TF over GST control) | 1.65 fold enrichment (6-mer frequency, TF over GST control) | 1.51 fold enrichment (6-mer frequency, TF over GST control) | 1.62 fold enrichment (6-mer frequency, TF over GST control) | 1.52 fold enrichment (6-mer frequency, TF over GST control)
CTGAAT | 1.23 fold enrichment (6-mer frequency, TF over GST control) | 1.37 fold enrichment (6-mer frequency, TF over GST control) | 1.36 fold enrichment (6-mer frequency, TF over GST control) | 1.36 fold enrichment (6-mer frequency, TF over GST control) | 1.31 fold enrichment (6-mer frequency, TF over GST control) | 1.31 fold enrichment (6-mer frequency, TF over GST control) | 1.36 fold enrichment (6-mer frequency, TF over GST control) | 1.26 fold enrichment (6-mer frequency, TF over GST control) | 1.23 fold enrichment (6-mer frequency, TF over GST control)
ATAGAT | 1.16 fold enrichment (6-mer frequency, TF over GST control) | 1.14 fold enrichment (6-mer frequency, TF over GST control) | 1.17 fold enrichment (6-mer frequency, TF over GST control) | 1.11 fold enrichment (6-mer frequency, TF over GST control) | 1.23 fold enrichment (6-mer frequency, TF over GST control) | 1.17 fold enrichment (6-mer frequency, TF over GST control) | 1.07 fold enrichment (6-mer frequency, TF over GST control) | 1.16 fold enrichment (6-mer frequency, TF over GST control) | 1.23 fold enrichment (6-mer frequency, TF over GST control)
TTAAAG | 1.17 fold enrichment (6-mer frequency, TF over GST control) | 1.11 fold enrichment (6-mer frequency, TF over GST control) | 1.26 fold enrichment (6-mer frequency, TF over GST control) | 1.1 fold enrichment (6-mer frequency, TF over GST control) | 1.19 fold enrichment (6-mer frequency, TF over GST control) | 1.18 fold enrichment (6-mer frequency, TF over GST control) | 1.12 fold enrichment (6-mer frequency, TF over GST control) | 1.19 fold enrichment (6-mer frequency, TF over GST control) | 1.09 fold enrichment (6-mer frequency, TF over GST control)
ATATCA | 1.23 fold enrichment (6-mer frequency, TF over GST control) | 1.24 fold enrichment (6-mer frequency, TF over GST control) | 1.22 fold enrichment (6-mer frequency, TF over GST control) | 1.14 fold enrichment (6-mer frequency, TF over GST control) | 1.2 fold enrichment (6-mer frequency, TF over GST control) | 1.15 fold enrichment (6-mer frequency, TF over GST control) | 1.13 fold enrichment (6-mer frequency, TF over GST control) | 1.14 fold enrichment (6-mer frequency, TF over GST control) | 1.11 fold enrichment (6-mer frequency, TF over GST control)
TATTCC | 1.65 fold enrichment (6-mer frequency, TF over GST control) | 1.68 fold enrichment (6-mer frequency, TF over GST control) | 1.6 fold enrichment (6-mer frequency, TF over GST control) | 1.52 fold enrichment (6-mer frequency, TF over GST control) | 1.59 fold enrichment (6-mer frequency, TF over GST control) | 1.58 fold enrichment (6-mer frequency, TF over GST control) | 1.48 fold enrichment (6-mer frequency, TF over GST control) | 1.49 fold enrichment (6-mer frequency, TF over GST control) | 1.56 fold enrichment (6-mer frequency, TF over GST control)
TAACTA | 1.36 fold enrichment (6-mer frequency, TF over GST control) | 1.29 fold enrichment (6-mer frequency, TF over GST control) | 1.46 fold enrichment (6-mer frequency, TF over GST control) | 1.42 fold enrichment (6-mer frequency, TF over GST control) | 1.32 fold enrichment (6-mer frequency, TF over GST control) | 1.27 fold enrichment (6-mer frequency, TF over GST control) | 1.3 fold enrichment (6-mer frequency, TF over GST control) | 1.35 fold enrichment (6-mer frequency, TF over GST control) | 1.32 fold enrichment (6-mer frequency, TF over GST control)

Reference: PMC7862700, “An all-to-all approach to the identification of sequence-specific readers for epigenetic DNA modifications on cytosine”
